This passage reports z-score and composite z-score results from PubChem BioAssay.

The source made the active and inactive calls. Unless noted, no rule for the calls is given here.

Assay [1] in a line: resazurin metabolic signal in HepG2 cells – cell-based, resazurin fluorescence, 24 h, PK04 Diversity Set, profiling panel (AID 1172). Also: test concentration not given here. Particulars: HepG2 viability, higher = more signal.
A short description of assay [2]: budding yeast growth changes without added modifier – OD600, strain BY4716, 24 h, basal condition, primary screen (AID 1173). To be noted: S. cerevisiae BY4716 growth, OD600, 24 h; higher = more signal, called active from +8 up or from −8 down.
The nature of assay [3]: viability profiling in MM1S myeloma cells – cell-based, resazurin fluorescence, basal, 24 h, PK04 Diversity Set, profiling panel (AID 1174).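 Also: MM1S multiple myeloma cell line; test concentration not given here.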 To be noted: higher = more signal, called active from +8 up or from −8 down. Background: Resazurin is reduced to fluorescent resorufin, in cell work by metabolically active cells.
Assay [4] concerns the target Dihydroorotate dehydrogenase (quinone), mitochondrial (Plasmodium falciparum (isolate 3D7)) (UniProt Q08210). As to the kind of experiment: inhibition of P. falciparum DHODH – biochemical, C-terminal His tag, absorbance 600 nm, primary screen (AID 1175).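 Also: recombinant parasite enzyme with a five histidine tag at its C terminus; test concentration not given here.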 To be noted: PfDHODH enzyme, DCIP absorbance 600 nm; higher = more signal, called active from +8 up or from −8 down.

The nature of assay [5]: inhibition of PAO1 biofilm formation – strain PAO1, LB-PBS medium, absorbance 600 nm, primary screen (AID 1176). Also: test concentration not given here. Particulars: P. aeruginosa PAO1 growth/biofilm, A600, 12 h; higher = more signal.
Assay [6] in a line: growth modulation of vineyard yeast isolate – strain RM11-1a, OD600, basal, 24 h, primary screen (AID 1177).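 Also: cultures grown under basal conditions with no added stressor; test concentration not given here.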 To be noted: S. cerevisiae RM11-1a growth, OD600, 24 h; higher = more signal, called active from +8 up or from −8 down.
Assay [7] is described as follows: growth of efflux-deficient E. coli DRC39 – strain DRC39, OD650, 24 h, E. coli filamentation inducers, primary screen (AID 1178).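 Also: growth measured as culture turbidity by optical density at 650 nm; test concentration not given here.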 To be noted: E. coli DRC39 acrAB, higher = more signal, called active from +8 up or from −8 down.
The nature of assay [8]: growth of efflux-deficient E. coli DRC39 – strain DRC39, OD650, 48 h, E. coli filamentation inducers, primary screen (AID 1179).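 Also: screen aims at cell division blockers that make cells filament.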 Particulars: E. coli DRC39 delta-acrAB growth, higher = more signal, called active from +8 up or from −8 down.
Assay [9] is described as follows: viability profiling in RPMI8226 myeloma cells – cell-based, resazurin fluorescence, basal, 24 h, PK04 Diversity Set, profiling panel (AID 1180).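 Also: RPMI8826 multiple myeloma cell line at 5000 cells per well; test concentration not given here.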 Particulars: higher = more signal.
Assay [10] has as its target E3 ubiquitin-protein ligase XIAP (Homo sapiens) (UniProt P98170). As to the kind of experiment: small molecules binding XIAP protein – biophysical, small-molecule microarray, fluorescence 635 nm, primary screen (AID 1181).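 Also: score merges 667 nm emission and signal to noise over triplicate slides.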 Particulars: higher = more signal.

Chain of E3 ubiquitin-protein ligase XIAP (Homo sapiens) (P98170 whole entry, looked up): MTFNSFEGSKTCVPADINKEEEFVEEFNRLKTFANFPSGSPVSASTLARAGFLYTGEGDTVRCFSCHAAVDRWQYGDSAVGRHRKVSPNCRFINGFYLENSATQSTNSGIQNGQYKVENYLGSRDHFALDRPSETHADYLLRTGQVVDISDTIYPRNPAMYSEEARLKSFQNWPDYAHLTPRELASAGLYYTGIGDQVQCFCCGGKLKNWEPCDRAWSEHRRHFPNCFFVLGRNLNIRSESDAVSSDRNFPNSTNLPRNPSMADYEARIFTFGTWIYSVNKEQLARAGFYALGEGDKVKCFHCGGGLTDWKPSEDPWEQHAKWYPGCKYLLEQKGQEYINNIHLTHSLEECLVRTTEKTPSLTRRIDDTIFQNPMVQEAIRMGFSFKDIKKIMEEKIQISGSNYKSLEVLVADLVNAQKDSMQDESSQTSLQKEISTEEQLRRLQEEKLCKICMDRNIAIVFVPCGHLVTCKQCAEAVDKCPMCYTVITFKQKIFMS
Chain of Dihydroorotate dehydrogenase (quinone), mitochondrial (Plasmodium falciparum (isolate 3D7)) (Q08210 whole entry, looked up): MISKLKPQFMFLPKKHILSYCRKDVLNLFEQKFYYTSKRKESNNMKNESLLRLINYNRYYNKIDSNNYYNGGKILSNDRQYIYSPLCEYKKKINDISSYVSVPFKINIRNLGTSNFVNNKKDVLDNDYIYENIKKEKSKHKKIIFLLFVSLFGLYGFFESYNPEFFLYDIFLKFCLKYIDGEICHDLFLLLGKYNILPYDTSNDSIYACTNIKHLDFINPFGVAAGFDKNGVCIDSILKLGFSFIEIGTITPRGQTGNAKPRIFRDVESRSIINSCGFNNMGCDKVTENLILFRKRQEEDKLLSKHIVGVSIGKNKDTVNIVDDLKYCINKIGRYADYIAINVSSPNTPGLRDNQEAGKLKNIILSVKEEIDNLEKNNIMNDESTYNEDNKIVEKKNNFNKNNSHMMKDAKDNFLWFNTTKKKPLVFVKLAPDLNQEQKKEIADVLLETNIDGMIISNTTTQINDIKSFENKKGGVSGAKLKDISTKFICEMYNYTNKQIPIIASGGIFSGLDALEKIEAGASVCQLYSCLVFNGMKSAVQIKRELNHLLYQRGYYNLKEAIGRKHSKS

Regarding `CC(C)C(=C=CC[C@H](O)c1ccc(OCCO)cc1)C[C@H](O)c1cc(Cl)cc(Cl)c1O`, the z-score was 0.918 in [1]; -5.12 (inactive) in assay [2]; -1.31 (inactive) in assay [3]; -0.21 (inactive) in assay [5]; -0.2 (inactive) in assay [6]; 1.14 (inactive) in [7]. The z-score was 0.476 (inactive) in assay [8] and -0.576 in [9]. For the same compound, the composite z-score was -2.84 (inactive) in [4] and 0.0338 in [10].

As to `O=C1C2C=CC(C(O)c3cc(C(F)(F)F)cc(C(F)(F)F)c3)N(Nc3ccc([N+](=O)[O-])cc3)C2C(=O)N1c1ccccc1` (stereo not given), the z-score in assay [1] is -0.566; in assay [2], 0.55 (inactive); in [3], -0.683 (inactive); in assay [5] it was 1.07 (inactive); in assay [6] it was 0.565 (inactive); in assay [7] it was -2.26 (inactive). For the same compound, the figures for the z-score in assay [8] and in assay [9] were -1.25 (inactive) and -2.18, respectively. The composite z-score in assay [4] is 0.665 (inactive); in assay [10], 0.29.

`CCOC(=O)C[C@H]1[C@H](OC(=O)c2ccc(-c3ccccc3)cc2)[C@@H](NC(=O)c2ccc3ccccc3n2)c2cc(OCCCO)ccc2N1C(=O)c1ccccc1`: the z-score was -0.576 in assay [1]; 1.11 (inactive) in assay [2]; -0.421 (inactive) in assay [3]; -0.37 (inactive) in assay [5]; 0.97 (inactive) in assay [6]; 0.353 (inactive) in assay [7]. For the same compound, the z-score was 0.287 (inactive) in assay [8] and -0.193 in assay [9]. The composite z-score in assay [4] is 0.421 (inactive); in assay [10] it was -0.286.

In the case of `C=CCNC(=O)[C@H]1[C@@H]2C(=O)O[C@@H](c3ccccc3)[C@@H](c3ccccc3)N2[C@@H](c2ccccc2OCCO)[C@]12C(=O)N(C(=O)OCCOC)c1ccc(C#CC3=CCCCC3)cc12`, the z-score in assay [1] was -1.22; in assay [2], 1.22 (inactive); in [3], -5.62 (inactive); in assay [5], 1.37 (inactive); in assay [6], 2.81 (inactive); in assay [7], -0.29 (inactive). The figures for the z-score in assay [8] and in [9] were 0.286 (inactive) and -4.42, respectively. Besides, the composite z-score in assay [4] is 1.09 (inactive); in assay [10], 0.106.

As for `NC(N)=NCc1cn(CCc2c[nH]c3ccccc23)nn1`, the z-score in assay [1] is -0.739; in assay [2], 0.274 (inactive); in assay [3], -0.237 (inactive); in assay [5], 0.0429 (inactive); in assay [6], 0.191 (inactive); in assay [7], 0.148 (inactive). The z-score in assay [8] is -0.0579 (inactive); in assay [9], -0.533. The composite z-score is -26.7 (active) in [4] and -0.163 in assay [10].

For the compound `CO[C@H]1O[C@H](CO)[C@@H](OC(=O)c2ccc(Br)cc2)[C@@H]2OC(=O)[C@@H](Cc3ccc4ccccc4c3)C/C=C/C[C@H](Cc3ccc4ccccc4c3)C(=O)O[C@@H]12`, the z-score in assay [1] is -0.213; in [2], -1.23 (inactive); in assay [3], -0.612 (inactive); in assay [5], -0.649 (inactive); in [6], -1.34 (inactive); in assay [7], 0.738 (inactive). For the same compound, the figures for the z-score in [8] and in [9] were 1.03 (inactive) and 0.402, respectively. In addition, the composite z-score is -1.92 (inactive) in [4] and 0.0848 in [10].

`C=C(/C=C/CNS(=O)(=O)c1ccc(C)cc1)[C@H](O)[C@H]1CCCN1S(=O)(=O)c1ccccc1[N+](=O)[O-]`: the z-score in assay [1] is -0.0339; in assay [2], 0.587 (inactive); in [3] it was 0.113 (inactive); in [5], -0.447 (inactive); in [6], 1.41 (inactive); in assay [7] it was 1.45 (inactive). Besides, the z-score is 0.579 (inactive) in assay [8] and 0.0925 in assay [9]. For the same compound, the results for the composite z-score in [4] and in assay [10] were 0.858 (inactive) and -0.0582, respectively.

Regarding `CCOC(=O)C1=CC[C@@H](c2ccccc2C(F)(F)F)N(S(=O)(=O)c2ccc(C)cc2)C1`, the z-score in assay [1] is -0.217; in assay [2], -3.44 (inactive); in assay [3], -0.578 (inactive); in assay [5], -0.184 (inactive); in assay [6], -1.07 (inactive); in assay [7], -0.346 (inactive). Further, the z-score in assay [8] was 0.984 (inactive); in [9], -0.338. The figures for the composite z-score in assay [4] and in assay [10] were -2.99 (inactive) and -0.12, respectively.

As to `CC(=O)n1cc(C(O)C2C=CC3C(=O)N(c4ccccc4)C(=O)C3N2Nc2ccccc2)c2ccccc21` (stereo not given), the z-score in [1] was -1.51; in assay [2], -3.18 (inactive); in assay [3] it was -2.12 (inactive); in assay [5], 0.807 (inactive); in [6], 0.127 (inactive); in assay [7], -0.0484 (inactive). Also, the results for the z-score in assay [8] and in assay [9] were -0.602 (inactive) and -1.76, respectively. In addition, the composite z-score was 0.342 (inactive) in assay [4] and 0.0297 in assay [10].

With `CC1CC/C=C\[C@H]2OC34C=CCN(C(C)C)C(=O)[C@H]3N(CCCCCO)C(=O)[C@@H]4C2C(=O)O1` (stereo not given in full), the z-score in assay [1] is 0.551; in assay [2] it was -0.436 (inactive); in assay [3], 1.46 (inactive); in [5] it was -1.28 (inactive); in [6], -0.171 (inactive); in [7], 1.01 (inactive). Moreover, the z-score in assay [8] is 1.07 (inactive); in assay [9] it was 0.894. Besides, the composite z-score in assay [4] was -1.16 (inactive); in assay [10] it was -0.304.
